{"source": "the supplement of paper PMC8975748", "note": "Structures can show the parent of a compound that is named as a salt."}
{"tested_on": "Saccharomyces cerevisiae BY4741 SeMeCo community", "assay": "z-score of prototroph abundance vs DMSO median; higher = larger share of this subpopulation than in DMSO controls", "conditions": "10 µM; 24 h; SM minimal medium; subpopulation (auxotrophy): Prototroph", "in_short": "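Four plasmids, each restoring a single auxotrophy and encoding a distinct fluorescent protein, were carried by a Saccharomyces cerevisiae BY4741 community. After overnight growth to OD600 1.0 and dilution to 0.3, 70 µl per well was grown for 24 h in minimal SM medium on 384-well plates acoustically predosed with library drugs at 10 µM final. Following paraformaldehyde fixation, automated confocal microscopy was used, with single-auxotroph fluorescent strains defining thresholds and autofluorescence correction. Subpopulation abundance was then scored as a z-score against the vehicle-well median.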"}
{"compound": "C#CCN[C@@H]1CCc2ccccc21", "note": "[Rasagiline Mesylate]", "z-score of prototroph abundance": 0.23}
{"compound": "OCc1ccccc1O[C@@H]1O[C@H](CO)[C@@H](O)[C@H](O)[C@H]1O", "note": "[Salicin]", "z-score of prototroph abundance": 0.58}
{"compound": "CCCCCOc1ccc(-c2ccc(-c3ccc(C(=O)N[C@H]4C[C@@H](O)[C@@H](O)NC(=O)[C@@H]5[C@@H](O)[C@@H](C)CN5C(=O)[C@H]([C@@H](C)O)NC(=O)[C@H]([C@H](O)[C@@H](O)c5ccc(O)cc5)NC(=O)[C@@H]5C[C@@H](O)CN5C(=O)[C@H]([C@@H](C)O)NC4=O)cc3)cc2)cc1", "z-score of prototroph abundance": -14.8}
{"compound": "COc1cc2c(cc1OC)[C@@H]1Cc3ccc(OC)c(OC)c3CN1CC2", "note": "[Rotundine]", "z-score of prototroph abundance": -0.12}
{"compound": "C[C@H](NCc1ccc(OCc2cccc(F)c2)cc1)C(N)=O", "note": "[Safinamide]", "z-score of prototroph abundance": -0.89}
{"compound": "CC1(C)S[C@@H]2[C@H](NC(=O)COc3ccccc3)C(=O)N2[C@H]1C(=O)O", "note": "[Penicillin V potassium salt]", "z-score of prototroph abundance": 0.29}
{"compound": "CC[C@H]1OC(=O)C[C@@H](O)[C@H](C)[C@@H](O[C@@H]2O[C@H](C)[C@@H](O[C@H]3C[C@@](C)(O)[C@@H](O)[C@H](C)O3)[C@H](N(C)C)[C@H]2O)[C@@H](CC=O)C[C@@H](C)C(=O)/C=C/C(C)=C/[C@@H]1CO[C@@H]1O[C@H](C)[C@@H](O)[C@@H](OC)[C@H]1OC", "note": "[Tylosin]", "z-score of prototroph abundance": -1.25}
{"compound": "CN(C)CCc1c[nH]c2ccc(CS(=O)(=O)N3CCCC3)cc12", "note": "[Almotriptan Malate]", "z-score of prototroph abundance": 0.66}
{"compound": "CCN(CC)CCOCCOC(=O)C1(c2ccccc2)CCCC1", "note": "[Pentoxyverine Citrate]", "z-score of prototroph abundance": 0.37}
{"compound": "Cc1cccc(C)c1NC(=O)C1CCCCN1C", "note": "(centres undefined) [Mepivacaine]", "z-score of prototroph abundance": -0.01}
{"compound": "CC1=C(CC(=O)O)c2cc(F)ccc2/C1=C\\c1ccc([S+](C)[O-])cc1", "note": "(centres undefined) [Sulindac]", "z-score of prototroph abundance": 0.27}
{"compound": "C#C[C@]1(O)CC[C@H]2[C@@H]3CCC4=CCCC[C@@H]4[C@H]3CC[C@@]21C", "note": "[Lynestrenol]", "z-score of prototroph abundance": 0.17}
{"compound": "CN(C)CCCN1c2ccccc2Sc2ccc(Cl)cc21", "note": "[Chlorpromazine HCl]", "z-score of prototroph abundance": -0.29}
{"compound": "NC(=O)N1c2ccccc2C=Cc2ccccc21", "note": "[Carbamazepine]", "z-score of prototroph abundance": 0.13}
{"compound": "CC(=O)OCC(CCn1cnc2cnc(N)nc21)COC(C)=O", "note": "[Famciclovir]", "z-score of prototroph abundance": 0.55}
{"compound": "N[C@@H](CCC(=O)O)C(=O)O", "note": "[(S)-Glutamic acid]", "z-score of prototroph abundance": 0.18}
{"compound": "c1cnc2cc3c(cc2n1)[C@@H]1CNC[C@H]3C1", "note": "[Varenicline Tartrate]", "z-score of prototroph abundance": 0.71}
{"compound": "NC[C@@H]1O[C@H](O[C@H]2[C@@H](O)[C@H](O[C@@H]3[C@@H](O)[C@H](N)C[C@H](N)[C@H]3O[C@H]3O[C@H](CN)[C@@H](O)[C@H](O)[C@H]3N)O[C@@H]2CO)[C@H](N)[C@@H](O)[C@@H]1O", "note": "[Neomycin sulfate]", "z-score of prototroph abundance": 0.99}
{"compound": "C#CCC(Cc1cnc2nc(N)nc(N)c2n1)c1ccc(C(=O)N[C@@H](CCC(=O)O)C(=O)O)cc1", "note": "(some centres undefined) [Pralatrexate]", "z-score of prototroph abundance": 0.41}
{"compound": "CCCCCCCCCCCCCCCC[N+](C)(C)C", "note": "[Cetrimonium Bromide (CTAB)]", "z-score of prototroph abundance": -15.6}
{"compound": "C#C[C@]1(O)CC[C@H]2[C@@H]3CCC4=CCCC[C@@H]4[C@H]3C(=C)C[C@@]21CC", "note": "[Desogestrel]", "z-score of prototroph abundance": 0.47}
{"compound": "C=CC[N+]1([C@H]2C[C@H]3[C@@H]4CC[C@H]5C[C@H](O)[C@@H](N6CCOCC6)C[C@]5(C)[C@H]4CC[C@]3(C)[C@H]2OC(C)=O)CCCC1", "note": "[Rocuronium Bromide]", "z-score of prototroph abundance": 0.88}
{"compound": "N#CC(c1ccc(Cl)cc1)c1c(Cl)cc(-n2ncc(=O)[nH]c2=O)cc1Cl", "note": "(centres undefined) [Diclazuril]", "z-score of prototroph abundance": 1.02}
{"compound": "COCCCN1CCC(NC(=O)c2cc(Cl)c(N)c3c2OCC3)CC1", "note": "[Prucalopride]", "z-score of prototroph abundance": -0.29}
{"compound": "CN(C/C=C/C#CC(C)(C)C)Cc1cccc2ccccc12", "note": "[Terbinafine HCl]", "z-score of prototroph abundance": -0.62}
{"compound": "CC1(C)[C@H](C(=O)O)N2C(=O)C[C@H]2S1(=O)=O", "note": "[Sulbactam sodium]", "z-score of prototroph abundance": -0.92}
{"compound": "O=C1CCc2ccc(OCCCCN3CCN(c4cccc(Cl)c4Cl)CC3)cc2N1", "note": "[Aripiprazole]", "z-score of prototroph abundance": -0.84}
{"compound": "CCC(=O)Oc1ccc2c(c1)CCC1C2CCC2(C)C(OC(=O)CC)CCC12", "note": "(stereo not drawn) [Estradiol dipropionate(17-Beta-Estradiol-3,17-Dipropionate)]", "z-score of prototroph abundance": 0.27}
{"compound": "O=C(O)C[C@H](O)C[C@H](O)/C=C/c1c(C2CC2)nc2ccccc2c1-c1ccc(F)cc1", "note": "[Pitavastatin Calcium]", "z-score of prototroph abundance": -2.8}
